The panel holds about 83,000 compounds, 20% with a hit somewhere; the sample as a whole holds those more often.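 Results are percent growth after 48 hours of single-concentration exposure. 100 means growth as in untreated cells, lower positive values show inhibition; negative values down to -100 show cell death.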 Unmarked numbers belong to inactive results. Active and inactive are the calls of the source. Rule for the calls: active = growth percent below 10; inactive = the rest.
Tests used:
Assay in all cases: NCI-60 one-dose screen, 48 h (100 = growth as untreated, 0 = no growth, -100 = all killed)
Conditions in all cases: 10 µM unless noted
EKVX NSCLC = system: EKVX NSCLC
SN12C renal = system: SN12C renal
UO-31 renal = system: UO-31 renal
TK-10 renal = system: TK-10 renal
ACHN renal = system: ACHN renal
CAKI-1 renal = system: CAKI-1 renal
A498 renal = system: A498 renal
CCRF-CEM leukemia = system: CCRF-CEM leukemia
MOLT-4 leukemia = system: MOLT-4 leukemia
SK-MEL-2 melanoma = system: SK-MEL-2 melanoma

| SMILES | growth (EKVX NSCLC) | growth (SN12C renal) | growth (UO-31 renal) | growth (TK-10 renal) | growth (ACHN renal) | growth (CAKI-1 renal) | growth (A498 renal) | growth (CCRF-CEM leukemia) | growth (MOLT-4 leukemia) | growth (SK-MEL-2 melanoma) |
| --- | --- | --- | --- | --- | --- | --- | --- | --- | --- | --- |
| FC(F)(F)c1cc(-c2nnc3n2N=C(N2CCCC2)CS3)cc(C(F)(F)F)c1 | 80.6% | 69.2% | 48.8% | -22.1% (active) | 47.1% | 87.7% | 10.6% | 86.4% | 90.5% | – |
| O=c1sc2ncnc3ncn1c32 | – | 85% | 52.6% | 26.9% | – | 43.1% | 101% | 54.8% | 35.9% | 81.9% |
| CC(=O)c1nn(-c2ccccc2)c(=Nc2ccccc2)cc1C | – | 97.7% | 86.2% | 104% | 86.7% | 99.1% | 103% | – | 94.3% | 114% |
| O=C(Nc1nc2c(C(F)(F)F)cccc2s1)c1cc(Cl)ccc1O | 11.1% | -4.79% (active) | -10.9% (active) | 10.2% | 5.28% (active) | – | -36.9% (active) | 10.7% | -8.05% (active) | – |
| COc1cccc(C=Nc2cc(C(C)C)c(O)cc2C)c1O | – | 95% | 72.4% | 99.8% | 100% | – | 75.7% | 35% | 98.2% | 102% |
| Cc1[nH]c(=O)[nH]c(=O)c1CCSSCCc1c(C)[nH]c(=O)[nH]c1=O | – | 104% | 83.3% | 101% | 104% | 97.1% | 107% | – | 100% | 102% |
| N[C@H](CS)C(=O)O | 97.7% | 107% | 92.4% | 97.3% | 102% | 70.4% | 117% | 90.8% | 104% | – |
| CCN(CC)CCOCC[C@H]1CC[C@H]2[C@@H]3[C@H](C)Cc4cc(OS(N)(=O)=O)ccc4[C@H]3CC[C@]12C | -23.4% (active) | -62.9% (active) | -80.8% (active) | -56.8% (active) | -65.9% (active) | -73.9% (active) | -91.6% (active) | -26.8% (active) | -52.2% (active) | – |
| CCOC(=O)c1sc(NC(=O)COc2cccc(/C=C3\Cc4ccc(Cl)cc4C3=O)c2)nc1C | 107% | 105% | -17.4% (active) | 145% | 110% | 84.6% | 133% | 114% | 105% | – |
| O=C(CN1CCN(c2ccc(Cl)cc2)CC1)N1CCN(c2nnc(-c3ccccc3)c(-c3ccccc3)n2)CC1 | 29.9% | 49.5% | 14.6% | 68.8% | 39.3% | 92.6% | 45.4% | 20.4% | -35.1% (active) | – |
| O=C(/C=C/c1cccc(O)c1)c1cccc(-n2cc(-c3ccccc3)[nH]c2=O)c1 | 66.8% | -12.9% (active) | -73.5% (active) | 12.4% | -75.8% (active) | 8.38% (active) | 90.6% | -3.86% (active) | -7.37% (active) | – |
| CNc1nc(NC2CCCC2)nc(Sc2ccc(OC)cc2)n1 | – | 28.5% [100 µM] | 12.8% [100 µM] | 42.1% [100 µM] | 21% [100 µM] | 0.0278% [100 µM] (active) | 10.1% [100 µM] | – | -5.92% [100 µM] (active) | 9.28% [100 µM] (active) |
| c1ccc(COc2ccc(Nc3ncnc4c3cnn4-c3ccccc3)cc2)cc1 | – | 97.4% | 79.6% | 111% | – | 99.1% | 77.9% | 80.8% | 93.1% | 115% |
| COc1ccc(N2CCN(CC(=O)N3CCN(c4nnc(-c5ccc(Cl)cc5)c(-c5ccc(Cl)cc5)n4)CC3)CC2)cc1 | 53.4% | 67.7% | 21.2% | 84.2% | 52.3% | 147% | 38.1% | 20.6% | -21.2% (active) | – |
| COC(=O)[C@H](Cc1cn(C)cn1)NC(=O)[C@H](Cc1ccccc1)NC(=O)Nc1cc(C(F)(F)F)cc(C(F)(F)F)c1 | – | -96.1% [100 µM] (active) | -93.4% [100 µM] (active) | -97.9% [100 µM] (active) | -96.3% [100 µM] (active) | – | -90.6% [100 µM] (active) | – | -55% [100 µM] (active) | -94.9% [100 µM] (active) |
| COC(=O)[C@H](Cc1cn(C)cn1)NC(=O)[C@H](C)NC(=O)Nc1cc(C(F)(F)F)cc(C(F)(F)F)c1 | – | -82.4% [100 µM] (active) | -92.7% [100 µM] (active) | -96.4% [100 µM] (active) | – | 73.1% [100 µM] | -88.4% [100 µM] (active) | – | -27.4% [100 µM] (active) | -90.1% [100 µM] (active) |
| CC(C)=CCNc1ncnc2c1ncn2C1OC(COP(=O)(O)O)C(O)C1O (stereo not given) | – | 32.4% | 39.6% | – | 28.2% | 16.3% | -7.75% (active) | 11.4% | 6.19% (active) | 69.4% |
| CCCCCCCCCCCCCCCCCC1=NC(C)(CO)CO1 (stereo not given) | – | 94.2% | 76.3% | 87.1% | 91% | 85.5% | 104% | – | 93.8% | 91.3% |
| COc1cccc(CCN2C(=O)CCC3=C2CCC3=O)c1 | – | 99.4% | 85.7% | 107% | 99.8% | 98% | 114% | – | 105% | 145% |
| FC(F)(F)c1ccc(-c2cnc(-c3nn[nH]n3)nc2NC2CCCCCC2)cc1 | – | 50.9% [50 µM] | 38.2% [50 µM] | 105% [50 µM] | 68.9% [50 µM] | 36.8% [50 µM] | 61.5% [50 µM] | – | 25.4% [50 µM] | 47.3% [50 µM] |
| O=C(c1ccc(Cl)cc1)c1ccc(Cl)cc1 | 108% | 102% | 108% | 101% | 123% | 115% | 97.7% | 88.6% | 106% | – |
| O=C1c2cccc3c([N+](=O)[O-])ccc(c23)C(=O)N1CCCCl | – | -93.1% [100 µM] (active) | -86.6% [100 µM] (active) | -50.2% [100 µM] (active) | -96.1% [100 µM] (active) | -91.4% [100 µM] (active) | -92.4% [100 µM] (active) | – | -11.3% [100 µM] (active) | -94.9% [100 µM] (active) |
| CCOC(=O)C(C(=O)OCC)C1CCCCC1 | – | 106% | 91.8% | 101% | 102% | – | 107% | – | 102% | 110% |
| Clc1ccc(C2=NN(c3ccc(Cl)cc3)C(c3cccc(Nc4ccnc5cc(Cl)ccc45)c3)C2)cc1 (stereo not given) | 74.3% | 77.7% | 50.7% | 95.2% | 88.7% | – | 89.3% | 88.5% | 56.7% | – |
| COc1ccc2c(=O)c(OC)c(-c3cc(OC)c(OC)c(OC)c3)oc2c1 | 109% | 77% | -82.5% (active) | 124% | 92.2% | – | 96.1% | 93.4% | 99.6% | – |
| Cc1sc2nc(NCCc3cccs3)[nH]c(=O)c2c1C | 85.5% | 87.7% | 90% | 96.8% | 96.1% | – | 70.7% | 81.9% | 75.3% | – |
| Cc1sc2nc(N3CCCCC3)[nH]c(=O)c2c1C | 94.3% | 99.2% | 96% | 106% | 103% | – | 95% | 93.7% | 88.8% | – |
| Cc1cc2c(cc1C)[n+](Cc1ccc3ccccc3c1)cn2Cc1ccc2ccccc2c1 | -64.3% (active) | -87.2% (active) | -57.1% (active) | -87.7% (active) | -63.9% (active) | – | -68% (active) | -35.1% (active) | -64.1% (active) | – |
| O=C(CNC(=O)c1cccc2ccccc12)Nc1ccccc1Cc1ccccc1 | 54.9% [5 µM] | 56.3% [5 µM] | 60.7% [5 µM] | 49.6% [5 µM] | 56.9% [5 µM] | – | 38.2% [5 µM] | 20.4% [5 µM] | 19.2% [5 µM] | – |
| COc1cc(-c2nnc(-c3nc(-c4cc(OC)c(OC)c(OC)c4)n4ccccc34)o2)ccc1N | 8.84% (active) | 50.4% | 38.6% | – | 62.2% | 59.3% | 98.8% | 43% | 64.6% | – |

Reference: PubChem BioAssay (NCI)
